Test results as given in ChEMBL document CHEMBL3988442, “University of Dundee, Small-Polar-MMV Screening Library” (2021).
For part of these data: Potency and affinity values are given separately.

How the values were obtained:
Set-up in all cases: scale not given: direction of the effect not stated beside the values
[1] = target: Protein translocase subunit SecA (Escherichia coli (strain K12)) (UniProt P10408); experiment: Assay to Identify E. coli SecA ATPase Inhibitors; format: functional; conditions: 30 µM
[2] = target: T1, Ubiquitin-activating enzyme e1, putative (Leishmania donovani (strain BPK282A1)) (UniProt E9BSI1); experiment: Leishmania donovani Ubiquitin Activating Enzyme (LdE1); format: functional; conditions: 30 µM
T1 sequence (whole entry): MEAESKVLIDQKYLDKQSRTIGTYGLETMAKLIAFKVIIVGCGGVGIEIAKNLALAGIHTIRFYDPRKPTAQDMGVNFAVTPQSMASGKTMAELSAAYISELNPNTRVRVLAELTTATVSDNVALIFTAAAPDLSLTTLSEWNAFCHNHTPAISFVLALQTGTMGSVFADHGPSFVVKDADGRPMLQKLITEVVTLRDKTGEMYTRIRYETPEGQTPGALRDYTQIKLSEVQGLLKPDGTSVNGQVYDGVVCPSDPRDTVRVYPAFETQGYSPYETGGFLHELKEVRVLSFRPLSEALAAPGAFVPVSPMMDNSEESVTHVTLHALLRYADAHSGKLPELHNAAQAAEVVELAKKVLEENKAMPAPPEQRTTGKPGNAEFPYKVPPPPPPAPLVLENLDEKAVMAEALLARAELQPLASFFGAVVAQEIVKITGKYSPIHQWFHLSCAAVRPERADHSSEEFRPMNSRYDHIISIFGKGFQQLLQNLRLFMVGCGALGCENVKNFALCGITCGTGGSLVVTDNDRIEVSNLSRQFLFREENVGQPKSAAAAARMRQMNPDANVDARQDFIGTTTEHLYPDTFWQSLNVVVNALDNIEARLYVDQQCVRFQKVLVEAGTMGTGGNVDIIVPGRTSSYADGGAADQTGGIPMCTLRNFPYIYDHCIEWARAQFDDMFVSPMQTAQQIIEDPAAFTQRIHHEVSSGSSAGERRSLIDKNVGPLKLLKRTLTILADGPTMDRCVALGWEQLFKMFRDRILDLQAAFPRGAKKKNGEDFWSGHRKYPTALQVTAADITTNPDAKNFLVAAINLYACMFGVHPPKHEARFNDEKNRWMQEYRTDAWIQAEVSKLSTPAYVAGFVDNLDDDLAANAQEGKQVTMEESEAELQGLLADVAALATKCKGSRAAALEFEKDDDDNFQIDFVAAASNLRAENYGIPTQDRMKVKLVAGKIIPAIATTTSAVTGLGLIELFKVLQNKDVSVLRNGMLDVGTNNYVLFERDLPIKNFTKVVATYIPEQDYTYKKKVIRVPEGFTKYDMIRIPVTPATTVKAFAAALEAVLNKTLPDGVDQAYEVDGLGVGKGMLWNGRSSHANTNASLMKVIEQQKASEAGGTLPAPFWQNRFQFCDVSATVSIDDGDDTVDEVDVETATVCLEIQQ

[3] = target: Sialic acid-binding Ig-like lectin 9 (Homo sapiens) (UniProt Q9Y336); experiment: Hs-Siglec9 ALPHAscreen SOP 20170721; conditions: 10 µM
Trypanosoma cruzi = experiment: Trypanosoma cruzi phosphomannomutase and mannose-1-phosphate guanylyltransferase assay; format: functional; conditions: 10 µM
[4] = target: T2, Arginase-2, mitochondrial (Homo sapiens) (UniProt P78540); experiment: in vitro enzyme assay to detect the production of urea directly proportional to the activity of Arginase II; format: functional; conditions: 33.3 µM; also: in the data most compounds retested in dose-response had high values
T2 sequence (whole entry): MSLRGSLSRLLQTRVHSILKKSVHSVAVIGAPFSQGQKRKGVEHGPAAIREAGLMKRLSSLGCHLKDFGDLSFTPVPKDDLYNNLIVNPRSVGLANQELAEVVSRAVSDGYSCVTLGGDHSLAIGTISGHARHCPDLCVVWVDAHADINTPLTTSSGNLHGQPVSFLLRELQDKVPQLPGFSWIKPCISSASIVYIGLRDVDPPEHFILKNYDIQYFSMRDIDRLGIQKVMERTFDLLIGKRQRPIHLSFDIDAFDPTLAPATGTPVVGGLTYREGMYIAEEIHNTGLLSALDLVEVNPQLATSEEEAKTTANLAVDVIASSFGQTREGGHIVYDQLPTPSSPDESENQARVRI

[5] = target: T3, Proteasome subunit beta (Trypanosoma cruzi) (UniProt O96673); experiment: Trypanosoma cruzi proteasome chymotrypsin-like activity (TcProtChymo) assay.; also: in the data most compounds retested in dose-response had high values; format: functional; conditions: 9.37 µM
T3 sequence (whole entry): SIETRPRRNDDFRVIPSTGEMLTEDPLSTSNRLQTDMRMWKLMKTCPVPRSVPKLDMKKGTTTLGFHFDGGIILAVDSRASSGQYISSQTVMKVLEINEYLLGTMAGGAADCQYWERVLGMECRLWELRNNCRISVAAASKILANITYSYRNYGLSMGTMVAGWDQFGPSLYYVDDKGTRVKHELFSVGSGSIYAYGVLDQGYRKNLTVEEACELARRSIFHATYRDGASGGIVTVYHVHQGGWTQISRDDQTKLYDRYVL

Homo sapiens = organism: Homo sapiens; experiment: To identify inhibition of the IFN signalling (Jak-Stat) pathway via expression of an eGFP reporter gene under the control of an IFN-stimulated response element (ISRE) containing MxA promoter.; format: functional; conditions: 30 µM
[6] = target: T4, Tyrosyl-tRNA synthetase, putative (Trypanosoma cruzi (strain CL Brener)) (UniProt Q4DSP6); experiment: Trypanosoma cruzi tyrosyl tRNA synthetase (TcYRS) _High Tyrosine SOP; format: functional; conditions: 30 µM; also: in the data most compounds retested in dose-response had high values
T4 sequence (whole entry): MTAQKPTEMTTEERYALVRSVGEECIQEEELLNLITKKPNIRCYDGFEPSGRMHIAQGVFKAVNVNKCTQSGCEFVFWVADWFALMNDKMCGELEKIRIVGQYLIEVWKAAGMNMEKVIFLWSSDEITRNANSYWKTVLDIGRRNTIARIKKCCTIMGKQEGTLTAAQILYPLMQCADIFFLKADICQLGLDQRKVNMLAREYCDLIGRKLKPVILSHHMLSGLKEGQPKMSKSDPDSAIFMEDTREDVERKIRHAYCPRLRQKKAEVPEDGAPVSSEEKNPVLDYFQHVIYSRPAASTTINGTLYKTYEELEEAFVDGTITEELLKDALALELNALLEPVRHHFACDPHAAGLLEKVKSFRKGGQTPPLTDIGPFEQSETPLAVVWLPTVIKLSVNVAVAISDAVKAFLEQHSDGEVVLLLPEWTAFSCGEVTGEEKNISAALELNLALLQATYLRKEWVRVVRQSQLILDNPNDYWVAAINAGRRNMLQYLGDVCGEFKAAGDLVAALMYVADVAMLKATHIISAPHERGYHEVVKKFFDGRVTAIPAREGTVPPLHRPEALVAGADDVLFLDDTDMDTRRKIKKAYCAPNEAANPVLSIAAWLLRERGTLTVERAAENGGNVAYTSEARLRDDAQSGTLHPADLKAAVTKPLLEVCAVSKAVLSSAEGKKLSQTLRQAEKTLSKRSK

[7] = target: T4, Tyrosyl-tRNA synthetase, putative (Trypanosoma cruzi (strain CL Brener)); experiment: Trypanosoma cruzi tyrosyl tRNA synthetase (TcYRS) SOP; format: functional; conditions: 30 µM
[8] = target: Chromo domain-containing protein 1 (Saccharomyces cerevisiae (strain ATCC 204508 / S288c) (Baker's yeast)) (UniProt P32657); experiment: ScCHD-1 Enzyme Inhibition Assay; format: functional; conditions: 30 µM; also: in the data most compounds retested in dose-response had high values
Chromo domain-containing protein 1 (Saccharomyces cerevisiae (strain ATCC 204508 / S288c) (Baker's yeast)), sequence (P32657 whole entry, the tested form may be a part): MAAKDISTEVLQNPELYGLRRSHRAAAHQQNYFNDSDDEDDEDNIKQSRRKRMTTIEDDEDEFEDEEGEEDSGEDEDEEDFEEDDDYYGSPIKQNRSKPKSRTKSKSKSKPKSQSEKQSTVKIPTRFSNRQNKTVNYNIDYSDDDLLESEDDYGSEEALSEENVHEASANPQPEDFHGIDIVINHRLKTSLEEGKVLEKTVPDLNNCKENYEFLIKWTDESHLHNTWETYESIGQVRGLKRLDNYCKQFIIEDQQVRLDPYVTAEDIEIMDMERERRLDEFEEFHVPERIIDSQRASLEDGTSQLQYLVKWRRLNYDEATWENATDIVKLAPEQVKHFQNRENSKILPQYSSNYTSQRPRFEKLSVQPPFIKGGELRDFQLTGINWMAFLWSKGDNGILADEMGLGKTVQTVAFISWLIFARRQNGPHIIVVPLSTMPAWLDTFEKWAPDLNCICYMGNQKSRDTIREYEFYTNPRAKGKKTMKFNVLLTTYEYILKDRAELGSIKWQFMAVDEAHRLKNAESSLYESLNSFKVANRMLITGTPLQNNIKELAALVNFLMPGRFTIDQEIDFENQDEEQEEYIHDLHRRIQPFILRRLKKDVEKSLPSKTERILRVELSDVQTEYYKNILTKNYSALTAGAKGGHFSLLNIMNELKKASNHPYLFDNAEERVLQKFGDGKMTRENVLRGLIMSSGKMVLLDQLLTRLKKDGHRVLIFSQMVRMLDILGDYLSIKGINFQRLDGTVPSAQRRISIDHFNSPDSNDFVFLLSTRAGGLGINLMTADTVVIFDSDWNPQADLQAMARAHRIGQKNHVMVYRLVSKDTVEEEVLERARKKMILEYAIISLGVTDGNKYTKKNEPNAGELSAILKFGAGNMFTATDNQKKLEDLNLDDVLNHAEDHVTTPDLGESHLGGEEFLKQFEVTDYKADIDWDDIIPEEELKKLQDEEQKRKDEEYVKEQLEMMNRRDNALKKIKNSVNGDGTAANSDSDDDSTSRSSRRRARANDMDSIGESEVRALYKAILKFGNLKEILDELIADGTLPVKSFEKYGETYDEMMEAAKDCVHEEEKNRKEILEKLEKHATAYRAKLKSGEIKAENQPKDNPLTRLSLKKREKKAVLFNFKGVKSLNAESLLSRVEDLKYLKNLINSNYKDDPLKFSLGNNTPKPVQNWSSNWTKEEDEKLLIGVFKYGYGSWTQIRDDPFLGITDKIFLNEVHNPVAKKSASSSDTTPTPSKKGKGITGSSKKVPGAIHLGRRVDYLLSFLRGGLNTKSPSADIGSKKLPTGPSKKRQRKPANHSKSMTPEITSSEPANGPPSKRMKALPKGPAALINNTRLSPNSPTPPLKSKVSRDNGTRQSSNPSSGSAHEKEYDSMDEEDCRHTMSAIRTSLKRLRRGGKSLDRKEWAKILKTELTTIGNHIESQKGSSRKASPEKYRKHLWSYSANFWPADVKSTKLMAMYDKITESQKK

Sialic acid-binding Ig-like lectin 9 (Homo sapiens), sequence (Q9Y336 whole entry): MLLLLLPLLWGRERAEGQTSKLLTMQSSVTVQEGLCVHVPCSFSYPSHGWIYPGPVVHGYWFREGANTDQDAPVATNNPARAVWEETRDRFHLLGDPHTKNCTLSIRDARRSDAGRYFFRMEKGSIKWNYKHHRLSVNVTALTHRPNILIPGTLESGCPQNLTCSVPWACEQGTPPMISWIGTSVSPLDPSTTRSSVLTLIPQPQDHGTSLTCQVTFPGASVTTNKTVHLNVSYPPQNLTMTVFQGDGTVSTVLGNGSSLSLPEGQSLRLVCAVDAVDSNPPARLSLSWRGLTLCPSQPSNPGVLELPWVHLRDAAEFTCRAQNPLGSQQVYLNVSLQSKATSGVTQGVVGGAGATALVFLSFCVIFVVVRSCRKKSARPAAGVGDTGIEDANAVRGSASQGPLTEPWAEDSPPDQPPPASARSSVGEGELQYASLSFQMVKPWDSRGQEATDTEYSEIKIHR
Protein translocase subunit SecA (Escherichia coli (strain K12)), sequence (P10408 whole entry): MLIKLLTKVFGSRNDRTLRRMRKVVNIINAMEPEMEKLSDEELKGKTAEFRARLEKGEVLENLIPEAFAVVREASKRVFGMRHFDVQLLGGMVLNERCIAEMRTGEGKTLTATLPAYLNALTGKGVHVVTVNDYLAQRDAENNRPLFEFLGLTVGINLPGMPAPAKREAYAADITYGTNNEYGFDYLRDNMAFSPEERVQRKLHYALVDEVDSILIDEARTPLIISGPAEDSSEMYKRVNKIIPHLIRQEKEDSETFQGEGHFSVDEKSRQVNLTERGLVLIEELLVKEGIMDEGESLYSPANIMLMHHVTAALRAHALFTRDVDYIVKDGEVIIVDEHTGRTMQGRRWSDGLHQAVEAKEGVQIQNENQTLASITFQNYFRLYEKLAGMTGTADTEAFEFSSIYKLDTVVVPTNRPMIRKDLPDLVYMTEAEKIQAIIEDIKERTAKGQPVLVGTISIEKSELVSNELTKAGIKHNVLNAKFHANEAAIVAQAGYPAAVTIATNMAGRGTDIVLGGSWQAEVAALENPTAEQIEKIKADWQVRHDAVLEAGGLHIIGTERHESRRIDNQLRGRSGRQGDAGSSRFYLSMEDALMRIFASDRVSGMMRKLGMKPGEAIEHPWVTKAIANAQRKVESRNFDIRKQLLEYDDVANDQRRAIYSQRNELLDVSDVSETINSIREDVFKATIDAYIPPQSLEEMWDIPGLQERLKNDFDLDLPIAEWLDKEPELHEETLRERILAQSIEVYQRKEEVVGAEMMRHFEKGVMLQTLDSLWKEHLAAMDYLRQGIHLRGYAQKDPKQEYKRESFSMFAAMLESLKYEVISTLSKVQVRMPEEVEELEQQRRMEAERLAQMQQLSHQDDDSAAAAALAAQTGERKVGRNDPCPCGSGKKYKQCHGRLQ

SMILES | Percent Effect [1] | Percent Effect [2] | Percent Effect [3] | Percent Effect (Trypanosoma cruzi) | Percent Effect [4] | Percent Effect [5] | Percent Effect (Homo sapiens) | Percent Effect [6] | Percent Effect [7] | Percent Effect [8]
COCC1CN(Cc2ccc(OC)cc2)Cc2nn(C)cc21 (stereo not given) | 0.916% | 22.1% | -1.55% | -9.45% | 12.2% | 18.4% | 20.9% | 6.84% | 2.56% | -2.71%
Cc1noc(C2CCN(C(=O)c3ccc(NC4CC4)nc3)CC2)n1 | -3.73% | 20.5% | -12.9% | 4.6% | 1.64% | 11.3% | 11.4% | 2.39% | 20.5% | -6.59%
O=C(NCC(=O)N1CCCCC1)c1ccoc1 | 2.38% | 13% | 0.0749% | -7.46% | 2.25% | 17.2% | 18.2% | 4.9% | 18.8% | -8.97%
CCN1CCC2(C=C(C(=O)NC3CC3)c3ccccc32)CC1 | 2.3% | 6.49% | -1% | 1.13% | 0% | -2.49% | -10.8% | -0.966% | 2.5% | -3.59%
Cc1nn(-c2ccccc2)c(C)c1CNC1CCc2ncnn2C1 (stereo not given) | -0.655% | 10.3% | 7.05% | 4.79% | 8.2% | 7.93% | -12.2% | 7.18% | 22.9% | -3.12%
CN(C)CC(=O)N1CCC2(CC(=O)N(c3cccc(C#N)c3)C2)C1 (stereo not given) | -7.09% | 6.49% | -3.56% | -4.58% | -5.67% | 13% | 3.5% | 2.63% | 5.13% | -1.61%
CNC(=O)[C@@H]1C[C@H]2CN(Cc3ccco3)C[C@H]2N1C | -3.02% | -27.3% | -0.86% | -3.19% | 4.11% | 16.7% | -13.8% | 9.66% | 12.5% | -2.19%
CCc1ccc(O)c(C(=O)NC2CCN(C(=O)OC)CC2)c1 | 0.0182% | 15.4% | -8.93% | -4.79% | 4.51% | 5.89% | 36.6% | 5.26% | 13.2% | -4.89%
CCN(CC)C(=O)C(c1ccccc1)N1CCn2c(C)nnc2C1 (stereo not given) | -4.22% | 17.9% | 9.65% | 7.61% | 0.82% | 8.45% | 10.3% | 7.18% | 22.9% | -4.71%
CN(Cc1ccccc1)CC(O)Cn1cnc2c(cnn2C)c1=O (stereo not given) | -1.52% | 17.9% | -4.11% | 4.79% | 2.46% | 10.5% | -1.98% | 7.18% | 22.9% | -3.86%
CC(=O)N1CCC(c2cc(C(F)(F)F)n3ccnc3n2)CC1 | -2.29% | 9.33% | -6.3% | 0.789% | 0.443% | 16.1% | 6.98% | 7.41% | -25% | -32.2%
Cn1cc(NC(=O)N2CCC(c3ccccc3)CC2)ccc1=O | -1.84% | 51.3% | 4.28% | 8.92% | 9.43% | 2.3% | 23% | 0.478% | 6.02% | 1.81%
